This is one part of a sample in which hits are shown more often than they occur.
Shh pathway inh: Sonic Hedgehog pathway inhibition | inhibition, % (concentration not given with the values) | 2.1% of 22,000 active | Shh-LIGHT2 Gli-luciferase reporter, 30 h;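 active = mean inhibition across valid replicates above about 65%, limit read from the data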;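 also: pathway switched on by Shh-conditioned medium diluted 1 in 25 in low serum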
MITF inhib: inhibitors of MITF; TRPM1 promoter luciferase, luminescence, 24 h; inhibition, % (no concentration beside the values); 0.28% of 37,000 active; AID 2240; in the data active = inhibition above about 85%;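 also: human melanocyte line stably carrying TRPM1 promoter luciferase reporter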
PD-1 reverse act: reversal of PD-1 mediated T-cell inhibition | primary human CD4 T cells, PD-L1 beads, CellTiter-Glo 96 h | activation, % (concentration not given with the values) | 29,000 tested, under 10 active; call rule not given here;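 also: 0% = median vehicle wells and 100% = positive control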
* hit, by the source's call; ? = inconclusive; nt = not tested or not shown.

SMILES | Shh pathway inh | MITF inhib | PD-1 reverse act
CCOC(=O)c1sc(SCCS(=O)(=O)c2ccc(Cl)cc2)c2c1CCCC2=O | 16 | -8 | 0
CC1(C)CC(=O)C=C(SCC(=O)Nc2cc(C(F)(F)F)cc(C(F)(F)F)c2)S1 | 92* | 52 | -2
Cc1[nH]c2ccccc2c1Sc1ccccc1 | 71* | 49 | -3
COc1ccc(S(=O)(=O)N(C)C[C@H]2Oc3ccc(NS(=O)(=O)c4ccccc4)cc3CC(=O)N([C@H](C)CO)C[C@H]2C)cc1 | 14 | -24 | -4
C[C@H]1CN([C@@H](C)CO)C(=O)c2cccc(NC(=O)NC3CCCCC3)c2O[C@H]1CN(C)S(=O)(=O)c1ccc(F)cc1 | 103* | 24 | 1
c1ccc(CN(CCN(Cc2ccccn2)Cc2ccccn2)Cc2ccccn2)nc1 | -181 | 88* | -51
C[C@H](CO)N1C[C@H](C)[C@@H](CN(C)C)Oc2ccc(NC(=O)Cc3ccccc3)cc2C1=O | -12 | 1 | nt
COc1ccc(NC(=O)CN(c2ccc(F)c(Cl)c2)S(C)(=O)=O)cc1Cl | nt | 2 | 1
O=c1cc(N2CCOCC2)oc2c(-c3ccccc3)cccc12 | 71* | 36 | -16
Cc1noc(C)c1S(=O)(=O)Nc1ccc2c(c1)CC(=O)N([C@@H](C)CO)C[C@H](C)[C@H](CN(C)C(=O)Nc1ccc(C(F)(F)F)cc1)O2 | 66* | 2 | nt
Cc1ccc(S(=O)(=O)CCSc2sc(C#N)c3c2C(=O)CC(C)(C)C3)cc1 | 66* | -17 | -2
CCC(C)[C@H]1C(=O)O[C@H](C(C)C)C(=O)N(C)[C@@H](C(C)C)C(=O)O[C@H](C(C)C)C(=O)N(C)[C@@H](C(C)C)C(=O)O[C@H](CC(C)C)C(=O)N1C (stereo partly drawn) | 106* | 78 | -14
C[C@H]1CN([C@@H](C)CO)C(=O)c2cccc(NC(=O)NC3CCCCC3)c2O[C@@H]1CN(C)S(=O)(=O)c1ccc(Cl)cc1 | 30 | 4 | 1
CCN(CC(=O)O)S(=O)(=O)c1ccc(Cl)cc1 | nt | -17 | 0
Cc1cc[n+](Cc2ccccn2)c(N)c1 | -26 | 0 | 1
N#Cc1ccc(CSc2nc(-c3cccs3)c3c(c2C(=O)O)CCCC3)cc1 | ? | -8 | 4
Cc1cccc(-c2nnc(SCC(=O)Nc3ccccc3F)o2)c1 | nt | 88* | 0
Cc1ccc(S(=O)(=O)Nc2cccc3c2O[C@@H](CN(C)CC2CCCCC2)[C@@H](C)CN([C@H](C)CO)C3=O)cc1 | 88* | 0 | 0
COc1ccc(CN(C)C[C@@H]2OCCCC[C@@H](C)Oc3ccc(NS(=O)(=O)c4ccc(Cl)cc4)cc3C(=O)N([C@H](C)CO)C[C@@H]2C)cc1 | -21 | -4 | -2
Cc1c(NC(=O)COc2ccc(Br)cc2)cccc1C(=O)O | nt | -59 | 2
C[C@@H]1CN([C@@H](C)CO)C(=O)c2cc(NC(=O)c3ccncc3)ccc2O[C@H]1CN(C)Cc1ccc(-c2ccccc2)cc1 | nt | 7 | -1
OC(Cc1ccccc1)(c1ccccc1)c1ccccc1NC(=S)NC1CC2C=CC1C2 (stereo not drawn) | -22 | 13 | 1
CC1(C)C=Cc2c(cc3occ(-c4ccc5c(c4)OCO5)c(=O)c3c2O)O1 | 56 | -20 | nt
COc1ccccc1NC(=O)C1c2ccccc2Oc2ccccc21 | nt | 7 | 0
